# PMP22 txn prim – modulates PMP22 transcription in S16 Schwann cells; S16 Pmp22-F2sN Schwann cells, FLuc/NLuc coincidence luminescence, 24 h; Potency, µM (doses to about 57.5 µM), for inactives: at the highest dose activity change, negative = inhibition, hits mostly inhibitors; 43,000 tested, 2% active; AID 1508649; active = clear falling dose curves in both reporters; inconclusive = both reporters move, but less clearly or upward; inactive = either reporter flat; the % is the NLuc reporter signal; also: % is scaled to controls: 0 for no effect and ±100 for the full control effect
#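 S16 Schwann cells carrying FLuc/NLuc coincidence reporter in the Pmp22 3' UTR treated with compound 24 h at 37C; FLuc then NLuc luminescence read sequentially by dual-luciferase reagents.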
# OvCa metastasis – inhibitors of ovarian cancer cell adhesion and invasion in omental model | SKOV3ip1-GFP adhesion/invasion on 3D omental model, fluorescence | Potency, µM (titrated, usually from 45.8 µM), for the others: top-dose activity change, negative = inhibition, hits mostly inhibitors | 46,000 tested, 0.1% active | AID 1963576;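 also: plate controls were DMSO wells for no effect and tomatine positive control wells for full effect; nearly all actives have a fitted effect of over 65% in size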
#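 Adhesion/invasion was scored as fixed GFP-labeled SKOV3ip1 cell counts (488/509 nm), normalized to DMSO and tomatine controls. Cancer cells in serum-free medium, with four compound doses (0.36-46 umol/L), sat 2 hr at RT then 16 hr at 37 C on a 48 hr fibroblast/mesothelial/ECM culture.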
# GALC G270D up – raises human GALC G270D mutant activity in cells; P54803; 145M-Twi-hGALC-G270D cells (Twitcher mouse brain line with human GALC G270D), HMU-beta-Gal fluorescence, 48 h; Potency, µM (highest dose often 57.5 µM), hits mostly activators; 45,000 tested, 0.1% active; also: 0% is about no effect; nearly all actives have a fitted effect of over 65% in size
# Target sequence (P54803 whole entry G286D): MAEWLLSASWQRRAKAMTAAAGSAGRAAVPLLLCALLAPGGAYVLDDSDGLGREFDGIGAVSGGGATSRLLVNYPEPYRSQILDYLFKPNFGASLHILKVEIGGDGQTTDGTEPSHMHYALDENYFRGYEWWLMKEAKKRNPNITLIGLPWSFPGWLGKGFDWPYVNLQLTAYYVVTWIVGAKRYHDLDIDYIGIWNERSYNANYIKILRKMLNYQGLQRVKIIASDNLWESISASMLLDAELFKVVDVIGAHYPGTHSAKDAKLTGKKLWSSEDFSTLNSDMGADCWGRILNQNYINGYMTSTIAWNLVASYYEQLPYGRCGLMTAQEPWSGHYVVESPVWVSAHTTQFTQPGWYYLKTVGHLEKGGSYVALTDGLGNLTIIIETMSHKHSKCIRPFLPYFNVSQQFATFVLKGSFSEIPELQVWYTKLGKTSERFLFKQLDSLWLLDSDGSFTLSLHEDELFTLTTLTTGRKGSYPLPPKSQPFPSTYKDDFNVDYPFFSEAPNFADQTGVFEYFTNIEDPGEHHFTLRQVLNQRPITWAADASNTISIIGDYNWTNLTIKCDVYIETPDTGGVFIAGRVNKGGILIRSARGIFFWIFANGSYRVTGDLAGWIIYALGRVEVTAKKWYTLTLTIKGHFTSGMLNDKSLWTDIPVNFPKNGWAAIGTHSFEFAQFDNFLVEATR
#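 Brain-derived Twitcher mouse 145M-Twi cells stably expressing human GALC-G270D or wild-type GALC, treated live, then residual GALC activity read by fluorescence of HMU-b-Gal substrate (0.1 mM final) in citrate-phosphate buffer pH 5.2 with sodium taurocholate. Signal increase indicates enhancement.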
# S16 F2sN tox – S16 Schwann cell cytotoxicity | S16 Pmp22-F2sN Schwann cells viability, CellTiter-Glo, 24 h | Potency, µM (titrated, usually from 57.5 µM), for the others: at the highest dose activity change, negative = cytotoxicity, usual class: cytotoxic | 43,000 tested, 0.48% active | AID 1508642; also: % is scaled to controls: 0 for no effect and ±100 for the full control effect; nearly all actives have a fitted effect of over 65% in size
#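 Used to flag compounds lowering reporter output through toxicity, this quantitative HTS measures ATP-based CellTiter-Glo luminescence in S16 Pmp22-F2sN Schwann cells after 24 h compound exposure at 37C.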
# mTORC1 inh – mTORC1 pathway inhibition measured by phospho-rpS6 | Tsc2-/- p53-/- MEF, phospho-rpS6 immunofluorescence/PI, 24 h | Potency, µM (top dose mostly 38.3 µM), inactives show top-dose activity change, negative = inhibition, usual class: inhibitors | 44,000 tested, 0.78% active;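 also: plate controls were DMSO for no effect and rapamycin for full effect; nearly all actives have a fitted effect of over 50% in size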
#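 Cell-based qHTS: Tsc2-/- p53-/- MEF, 24 h cpd, 37 °C; fix/perm, anti-phospho-S6 Alexa-488 + PI; Acumen 488 nm scan; pS6/PI ratio, % positive cells; rapamycin 7.5 nM = inhibition ref; PI count = viability.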
# The depositor's hits bear a star; i = inactive; ? = inconclusive; . = no result given. This is a sample that favours compounds with a hit; in the whole collection about 2.6% have one here. Unless noted, calls follow the shape of the dose curve; as a rule, active = well fitted curve in the direction sought with a large enough effect; inconclusive = small, poorly fitted or top-dose-only effect, or another doubt; inactive = no such curve, though single readings can be large; an effect the other way counts as inactive or inconclusive. Potency is read from the fitted curve at half-maximal effect.
SMILES,PMP22 txn prim,OvCa metastasis,GALC G270D up,S16 F2sN tox,mTORC1 inh
CN(C)c1ccc(/C=C(\C#N)c2nc3ccccc3c(=O)[nH]2)cc1,?,-9%,i,7%,-18%
Cc1ccccc1OCC(=O)Nc1ccc2[nH]c(=O)sc2c1,?,i,i,-6%,-3%
CC(=O)N1c2ccc(S(=O)(=O)NCC3CCC(C(=O)Nc4ccccc4C)CC3)cc2CC1C (centres undefined),-27%,10%,i,-8%,-26%
Cc1ccccc1CSc1ncc(Cl)c(C(=O)Nc2nc3ccc(F)cc3s2)n1,?,i,i,-12%,-4%
C1Cc2[nH]nc(-c3nn[nH]n3)c2C1,.,-7%,.,.,.
CCCCN1C(=O)C(O)(CC(=O)c2ccc(CC)cc2)c2cc(Br)ccc21 (centres undefined),?,-1%,i,?,16µM*
COc1ccc(Cl)cc1S(=O)(=O)NCc1ccc2c(c1)CCN2C(=O)c1cccc(C)c1,11µM*,-9%,i,14µM*,?
CCOC(=O)c1ccc(NC(=O)CSc2c3c(nc4cc(Cl)ccc24)CCCC3)cc1,?,27%,i,10%,2%
CC1CCN(c2oc(/C=C/c3ccc(F)cc3)nc2C#N)CC1,-53%,?,25µM*,-19%,-3%
O=C(CSc1c2c(nc3cc(Cl)ccc13)CCCC2)NCc1ccccc1Cl,?,?,i,?,-26%
CCOC(=O)c1ccc(N2C(=O)c3n[nH]c(C)c3C2c2cccc(Br)c2)cc1 (centres undefined),?,-5%,i,?,16µM*
Cc1cnc(-c2cc(N3CCN(C(=O)CCS(C)(=O)=O)CC3)ncc2Cl)c(C)c1,.,17%,.,.,.
CCOc1ccc(-n2nc3ccc(NC(=O)c4ccc(-c5cccc(Cl)c5)o4)cc3n2)cc1,?,15%,i,?,12µM*
CC(=O)N1CCN(c2ccc(OCc3nn(C)c(C)c3-c3cccc4c(CCCOc5cccc6ccccc56)c(C(=O)O)n(Cc5cccnc5)c34)cc2)CC1,.,-19%,.,.,.
CCCCNC(=O)c1c(C)oc2ncn(CC(C)C)c(=O)c12,11µM*,1%,i,?,-20%
CCCOc1cccc(C2c3c(-c4ccccc4O)n[nH]c3C(=O)N2Cc2ccco2)c1 (centres undefined),?,?,i,-2%,15µM*
Cc1ccc(C(=O)Nc2cc3cc(Cl)ccc3oc2=O)cc1,6.5µM*,i,i,-6%,5%
Cc1ccc(S(=O)(=O)c2nnn3c2nc(NC2CCCCC2)c2sccc23)cc1C,?,25%,i,?,7.4µM*
Cc1ccc(/C=C/c2onc(C)c2S(=O)(=O)N2CCC(C(=O)Nc3cc(C)ccc3C)CC2)cc1,-19%,i,i,?,5%
CCN1CCOC(=O)C1CC(=O)Nc1cc(C)cc(C)c1 (centres undefined),?,0%,i,?,10µM*
CC1(C)CC(O)CC(C)(C)N1[O],.,2%,.,.,.
CCC[C@H](NC(=O)C(C#N)=Cc1cccc(Br)n1)c1ccccc1,.,12µM*,.,.,.
CC(C)(C)[N+]([O-])=Cc1ccc(S(=O)(=O)O)cc1S(=O)(=O)O,.,-1%,.,.,.
O=c1cc(N2CCOCC2)oc2c(-c3cccc4c3sc3ccccc34)cccc12,.,-29%,.,.,.
CCc1cc(C(C)=NOCc2ccc(C3CCCCC3)c(C(F)(F)F)c2)ccc1CN1CC(C(=O)O)C1,.,-3%,.,.,.
SMILES,PMP22 txn prim,OvCa metastasis,GALC G270D up,S16 F2sN tox,mTORC1 inh
Cc1ccc2nc(Cl)c3cc(C(=O)NCCCN4CCC(C)CC4)sc3c2c1,-1%,51%,i,15%,-13%
CCCC1=Nc2cc(C(=O)NCCOC)ccc2Sc2ccccc21,?,i,i,-7%,?
CCCN(CCC)CCCNC(=O)c1cc2c(-c3ccc(Cl)cc3)nn(C)c2s1,?,?,i,?,13µM*
COc1ccc(Nc2ncc(C(=O)N3CCN(c4ccc(OC)cc4)CC3)c3ccccc23)cc1,?,i,i,-8%,-9%
Fc1ccc(Nc2nc3nonc3nc2Nc2cccc(C(F)(F)F)c2)cc1,7.3µM*,-3%,i,8.9µM*,?
CCOC(=O)c1ccc(NC(=O)CCc2nc3cccnc3n2Cc2cccs2)cc1,-17%,1%,i,-7%,-15%
CCC(C(=O)NCCc1ccc(OC)c(OC)c1OC)n1nc(C)c2sc3ccccc3c2c1=O (centres undefined),?,0%,i,?,1%
Cc1ccc2c(CN3CCN(c4ccc(Cl)cc4)CC3)cc(=O)oc2c1,?,0%,i,-6%,1%
NCc1c[nH]c(=S)n1[C@H]1CCc2c(F)cc(F)cc2C1,.,32%,.,.,.
CCc1cccc(CC)c1NC(=O)N1Cc2[nH]nc(NC(=O)c3ccc(N4CCN(C)CC4)cc3)c2C1,.,-40%,.,.,.
COc1ccc2nc(NC(=O)c3nc(S(=O)(=O)Cc4ccccc4F)ncc3Cl)sc2c1,4.8µM*,7.1µM*,i,3.5µM*,15µM*
CC(=O)Nc1cccc(-n2c(=O)n(C3CC3)c(=O)c3c(Nc4ccc(I)cc4F)n(C)c(=O)c(C)c32)c1,.,11%,.,.,.
Cc1cccc(C)c1OCC(=O)Nc1c(C(=O)c2ccccc2)oc2ccccc12,-22%,10µM*,i,6%,-9%
CC1(C)S[C@H]2[C@H](NC(=O)[C@@H](N)c3ccc(O)cc3)C(=O)N2[C@@H]1C(=O)O,.,4%,.,.,.
Cn1cc(C(=O)O)c(=O)c2cc(S(=O)(=O)N3CCOCC3)ccc21,?,-6%,i,14µM*,0%
O=S(=O)(NCC(c1cccs1)S(=O)(=O)c1ccccc1)c1ccccc1 (centres undefined),15µM*,i,i,10µM*,?
COc1ccc(NS(=O)(=O)c2cc(Br)cc3c2N(C(=O)C2CC2)CC3)cc1OC,14µM*,0%,i,-14%,?
